14 molecules from PubChem BioAssay can be followed below.

Activity calls are given as the source filed them.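 Rule for the calls, unless noted: active = inhibition at or above 50% at 10 µM; inactive = inhibition below 50%.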

Assay [1] in a line: inhibitors of TNFa-induced NFkB p65 translocation, primary screen, imaging, HUVEC, MLSMR starter and 10KST1 sets (AID 438;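 active = inhibition above 20% together with a positive visual image hit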;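 note: compound added about 3h40 before a 20 min TNFalpha stimulation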;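 for inhibition: signal is the nuclear over cytoplasmic p65 intensity ratio per well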). The conditions noted are these: HUVEC TNFa-induced p65 nuclear translocation; cell count: measured here: nuclei count (cytotoxicity indicator), at 2.08 µM; inhibition: at 2 µM, stronger effect = higher value, 0% TNFa-plus-vehicle, 100% no-TNFa wells.
Assay [2] can be described thus: inhibitors of mutant huntingtin aggregation, primary screen, imaging, exon1htt(103Q)mCFP cells, high-content imaging (AID 483;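 active = visual image review flags a hit and inhibition of aggregation exceeds 20%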;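 note: compound exposure lasted 3 days before fixation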;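 for nuclei count: percent of the per-plate median nuclei count of sample wells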). The conditions noted are these: exon1htt(103Q)mCFP cell line, aggregate imaging, at 2 µM; inhibition of aggregation: stronger effect = higher value; nuclei count: measured here: cell count, toxicity.
Assay [3] can be described thus: inhibitors of E-selectin induction by TNFa, primary screen, imaging, HUVEC, immunofluorescence, MLSMR starter and 10KST1 sets (AID 487;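 active = visually confirmed hit in the image check and inhibition above 20%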;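 for inhibition: signal is fraction of cell area covered by stained E-selectin grains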;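 for nuclei count: 100% = median nuclei count of all wells on the same plate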). The conditions noted are these: HUVEC TNFalpha-induced E-selectin immunofluorescence imaging, at 2 µM; inhibition: stronger effect = higher value; nuclei count: measured here: cell number, toxicity.
Assay [4] deals with Voltage-gated potassium channel subunit beta-2 (Rattus norvegicus) (UniProt P62483). The experiment in a line: KvBeta enzyme negative modulators, primary screen, biochemical, NADPH fluorescence (AID 622;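 active = fluorescence slope higher than the sample average by over 3 SD, cut at about -0.22 in these data, passing the limit was not always enough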;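 note: slope of raw intensity against log time taken from 70 to 1610 s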). The conditions noted are these: recombinant KvBeta, 4-cyanobenzaldehyde reduction, at 10 µM, stronger effect = higher value.
The target is the same in assay [5]. In words: KvBeta positive modulators, primary screen, biochemical, NADPH fluorescence (AID 623;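 active = NADPH fluorescence slope more negative than the mean of all samples by about 3 SD, 99.7% confidence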;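 note: fluorescence intensity change per second fitted from 20 to 320 s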). The conditions noted are these: Recombinant KvBeta, NADPH fluorescence decrease slope, 10 min; at 10 µM; stronger effect = lower value.
Assay [6] deals with Alpha-2C adrenergic receptor (Homo sapiens) (UniProt P18825). In words: modulators of alpha2C/GIRK thallium flux, primary screen, cell-based, HEK293 alpha2C/GIRK1/2 (AID 624;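 active = fluorescence slope after compound addition differing from the mean of all screened samples at 99.7% confidence, in either direction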;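 note: slope of fluorescence ratio to pre-addition baseline per second over 15 to 24 s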). The conditions noted are these: thallium flux BTC fluorescence, at 10 µM, actives lie on both sides.
Assay [7] in a line: inhibitors of Sendai virus-induced IRF3 signaling, primary screen, TLR/RLR signaling modifier project, cell-based, Sendai virus stimulus, luciferase, 10K MLSCN set (AID 602276).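 Note: firefly luciferase from ISG56 promoter only with Renilla not read in this screen; 0% = Sendai virus plus DMSO and 100% = medium plus DMSO without virus.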 The conditions noted are these: HEK293 RL24 IRF3 luciferase reporter, at 10 µM, stronger effect = higher value. In general terms: Reporter assays use an easily measured gene product as a stand-in for the process of interest.

A short description of assay [8]: inhibitors of poly I:C-induced TLR3 signaling, primary screen, cell-based, poly I:C stimulus, luciferase, 10K MLSCN set (AID 602277;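 active = inhibition of the reporter signal at or above 50%; inactive = inhibition below 50%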). The conditions noted are these: HEK293-TLR3 RL24 IRF3 luciferase reporter, at 10 µM, stronger effect = higher value.

Chain of Voltage-gated potassium channel subunit beta-2 (Rattus norvegicus) (P62483 whole entry, looked up): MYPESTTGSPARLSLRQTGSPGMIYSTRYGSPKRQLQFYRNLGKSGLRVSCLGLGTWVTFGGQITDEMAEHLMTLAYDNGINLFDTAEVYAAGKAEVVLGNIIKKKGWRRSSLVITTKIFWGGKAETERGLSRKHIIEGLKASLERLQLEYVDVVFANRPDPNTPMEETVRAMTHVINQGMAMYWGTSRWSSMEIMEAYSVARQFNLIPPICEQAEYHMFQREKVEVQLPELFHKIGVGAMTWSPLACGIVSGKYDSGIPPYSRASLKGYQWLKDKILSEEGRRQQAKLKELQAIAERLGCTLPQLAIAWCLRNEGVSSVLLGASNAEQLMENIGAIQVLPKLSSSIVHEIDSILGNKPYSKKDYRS
Chain of Alpha-2C adrenergic receptor (Homo sapiens) (P18825 whole entry, looked up): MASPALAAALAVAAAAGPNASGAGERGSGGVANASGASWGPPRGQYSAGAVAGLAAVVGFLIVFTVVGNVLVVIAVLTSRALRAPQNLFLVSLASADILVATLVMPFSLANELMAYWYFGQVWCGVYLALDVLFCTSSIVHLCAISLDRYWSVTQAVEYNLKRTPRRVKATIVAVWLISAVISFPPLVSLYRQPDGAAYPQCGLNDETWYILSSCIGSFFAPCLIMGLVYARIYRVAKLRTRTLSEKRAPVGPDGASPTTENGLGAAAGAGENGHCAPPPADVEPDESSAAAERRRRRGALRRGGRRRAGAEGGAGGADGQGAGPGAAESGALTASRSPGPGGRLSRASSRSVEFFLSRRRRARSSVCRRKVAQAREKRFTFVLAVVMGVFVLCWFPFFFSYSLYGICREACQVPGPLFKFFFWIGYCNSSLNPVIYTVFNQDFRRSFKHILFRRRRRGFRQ

Regarding `CCOCCCn1c(=NC(C)=O)c(C(=O)OCC)cc2c(=O)n3ccccc3nc21`, the cell count in assay [1] came out at 473. Further, the inhibition – broadly, the drop in the measured response relative to a control, in per cent – in assay [1] is -3.3% (inactive); in assay [3], -119% (inactive); in assay [7] it was -7.28% (inactive); in assay [8], -15% (inactive). Also, the inhibition of aggregation in assay [2] is 2.4% (inactive). Besides, the nuclei count came out at 108% in assay [2] and 129% in assay [3]. In addition, the fluorescence slope in assay [4] was -0.114 (inactive). In addition, in assay [5], the NADPH fluorescence slope was -3.8e-05 (inactive). The slope in assay [6] is 0.00394 (inactive).
`CCOC(=O)c1cc2c(=O)n3ccccc3nc2n(CC(C)C)c1=NC(=O)c1ccco1`: the cell count in assay [1] turned out to be 659. The inhibition is -13.4% (inactive) in assay [1], -49.4% (inactive) in assay [3], 2.77% (inactive) in assay [7] and 20.4% (inactive) in assay [8]. The inhibition of aggregation in assay [2] was 6.2% (inactive). The nuclei count in assay [2] was 96.7%; in assay [3], 112%. Besides, the fluorescence slope in assay [4] is -0.532 (inactive). In addition, the NADPH fluorescence slope in assay [5] was -5.6e-06 (inactive). In addition, the slope in assay [6] is 0.00344 (inactive).
For the molecule `Cc1cccc(-n2nc3c(c2NC(=O)CCC2CCCCC2)CS(=O)C3)c1C` (centres undefined), in assay [1], the cell count came out at 637. The inhibition is -8.7% (inactive) in assay [1], -27.4% (inactive) in assay [3], 10.6% (inactive) in assay [7] and 37.7% (inactive) in assay [8]. Also, the inhibition of aggregation in assay [2] is -46.2% (inactive). The nuclei count in assay [2] stood at 80%; in assay [3], 110%. The fluorescence slope in assay [4] is -0.427 (inactive). The NADPH fluorescence slope in assay [5] is -2.6e-06 (inactive). The slope in assay [6] is 0.00515 (inactive).
For `Cc1c(NC(=O)c2ccc(CN3CCc4ccccc4C3)cc2)c(=O)n(-c2ccccc2)n1C`, the cell count in assay [1] worked out at 593. Besides, the inhibition in assay [1] is -5.6% (inactive); in assay [3], -70.8% (inactive); in assay [7], 5.86% (inactive); in assay [8] it was 7.1% (inactive). The inhibition of aggregation in assay [2] was -45.4% (inactive). Besides, the nuclei count in assay [2] is 110%; in assay [3] it was 142%. Also, in assay [4], the fluorescence slope is -0.403 (inactive). Also, the NADPH fluorescence slope in assay [5] is -4.1e-05 (inactive). Besides, in assay [6], the slope is 0.0063 (inactive).
With `COc1ccccc1N(CC(=O)Nc1cccnc1)S(C)(=O)=O`, the cell count in assay [1] amounted to 623. Besides, the inhibition was 9.2% (inactive) in assay [1], 58.2% (inactive) in assay [3], 7.85% (inactive) in assay [7] and 17.6% (inactive) in assay [8]. Further, the inhibition of aggregation in assay [2] was 20.5% (inactive). Also, the figures for the nuclei count in assay [2] and in assay [3] were 92.6% and 34.6%, respectively. In addition, the fluorescence slope in assay [4] was -0.408 (inactive). In addition, the NADPH fluorescence slope in assay [5] is -6.4e-05 (inactive). Further, the slope in assay [6] was 0.00671 (inactive).
Consider `CCOc1ccc(S(=O)(=O)n2nc(C)cc2C)c2ccccc12`, for which the cell count in assay [1] turned out to be 355. In addition, the inhibition in assay [1] is -5.4% (inactive); in assay [3] it was -52.3% (inactive); in assay [7] it was -0.884% (inactive); in assay [8], -17.2% (inactive). Also, the inhibition of aggregation in assay [2] was 0.3% (inactive). For the same molecule, the nuclei count in assay [2] is 108%; in assay [3], 115%. In assay [4], the fluorescence slope was -0.347 (inactive). Besides, the NADPH fluorescence slope in assay [5] is 2e-05 (inactive). Also, the slope in assay [6] was 0.00571 (inactive).
As for `COc1cc(C(=O)OC(C)CN2CCCC2)cc(OC)c1OC` (centres undefined), the cell count in assay [1] is 286. Besides, the inhibition is 2.9% (inactive) in assay [1], 30.9% (inactive) in assay [3], 5.11% (inactive) in assay [7] and 11.1% (inactive) in assay [8]. Moreover, in assay [2], the inhibition of aggregation is -4.1% (inactive). The nuclei count in assay [2] and in assay [3] was 101% in each case. For the same molecule, in assay [4], the fluorescence slope was -0.324 (inactive). The NADPH fluorescence slope in assay [5] was -5.1e-05 (inactive). Also, the slope in assay [6] is 0.00369 (inactive).
Consider `CC(NC(=O)C1CC1)C(c1cccs1)N1CCN(c2ccccc2)CC1` (centres undefined), for which the cell count in assay [1] stood at 884. Also, the inhibition in assay [1] was 4.2% (inactive); in assay [3] it was -17.3% (inactive); in assay [7], 6.3% (inactive); in assay [8], 23.6% (inactive). In addition, in assay [2], the inhibition of aggregation is -7.2% (inactive). Moreover, the nuclei count in assay [2] was found to be 100%; in assay [3], 116%. The fluorescence slope in assay [4] was -0.495 (inactive). Also, in assay [5], the NADPH fluorescence slope is -3e-05 (inactive). In addition, in assay [6], the slope is 0.00607 (inactive).
As to `CC(=O)Nc1ccc(NS(=O)(=O)C(F)(F)F)cc1`, the cell count in assay [1] worked out at 417. In addition, the inhibition in assay [1] was 2% (inactive); in assay [3], -96% (inactive); in assay [7], 3.92% (inactive); in assay [8], 21.1% (inactive). Further, the inhibition of aggregation in assay [2] was 8% (inactive). The nuclei count in assay [2] is 104%; in assay [3], 127%. For the same molecule, in assay [4], the fluorescence slope was -0.353 (inactive). Also, the NADPH fluorescence slope in assay [5] was -0.000109 (inactive). Further, in assay [6], the slope was 0.00651 (inactive).
Take `COc1ccc(-c2nnc(SCC(=O)c3cc(C)n(Cc4cccs4)c3C)o2)cc1`: the cell count in assay [1] worked out at 497. Besides, the inhibition was -13.7% (inactive) in assay [1], -129% (inactive) in assay [3], -5.7% (inactive) in assay [7] and -11.8% (inactive) in assay [8]. The inhibition of aggregation in assay [2] is -13.1% (inactive). Also, the figures for the nuclei count in assay [2] and in assay [3] were 97.7% and 161%, respectively. In addition, in assay [4], the fluorescence slope is -0.559 (inactive). Also, in assay [5], the NADPH fluorescence slope was 5.5e-05 (inactive). For the same molecule, in assay [6], the slope was 0.00615 (inactive).
Take `COc1ccc(Cl)c(NCCC(=O)O)c1`: in assay [1], the cell count stood at 632. Besides, the inhibition in assay [1] is -4.2% (inactive); in assay [3], -96.7% (inactive); in assay [7], -8.17% (inactive); in assay [8], -4.52% (inactive). Besides, in assay [2], the inhibition of aggregation is 2.2% (inactive). In addition, the nuclei count stood at 110% in assay [2] and 130% in assay [3]. In assay [4], the fluorescence slope is -0.453 (inactive). In addition, the NADPH fluorescence slope in assay [5] was -0.000352 (inactive). Besides, in assay [6], the slope was 0.00574 (inactive).
As to `COc1ccc(NC(=O)CCc2nc(-c3ccccc3F)no2)cc1`, in assay [1], the cell count came to 729. Moreover, the inhibition was -1.7% (inactive) in assay [1], -8.4% (inactive) in assay [3], 4.66% (inactive) in assay [7] and 10.4% (inactive) in assay [8]. Besides, in assay [2], the inhibition of aggregation was 30% (active). For the same molecule, the figures for the nuclei count in assay [2] and in assay [3] were 94.6% and 115%, respectively. Moreover, the fluorescence slope in assay [4] was -0.47 (inactive). In addition, in assay [5], the NADPH fluorescence slope is -2.2e-05 (inactive). Also, in assay [6], the slope is 0.00593 (inactive).
For `COc1ccc(S(=O)(=O)N2CCN(CC(=O)Nc3ccc(C)c(F)c3)CC2)cc1`, the cell count in assay [1] was found to be 339. For the same molecule, the inhibition in assay [1] is -8.1% (inactive); in assay [3], -4.2% (inactive); in assay [7], 18.5% (inactive); in assay [8], 23.8% (inactive). In assay [2], the inhibition of aggregation is -0.4% (inactive). For the same molecule, the nuclei count stood at 115% in assay [2] and 80.5% in assay [3]. Further, in assay [4], the fluorescence slope was -0.518 (inactive). For the same molecule, the NADPH fluorescence slope in assay [5] is 1.2e-05 (inactive). The slope in assay [6] was 0.00517 (inactive).
As for `Cc1ccc(C(c2sc3nc(C)nn3c2O)N2CC(C)OC(C)C2)cc1` (centres undefined), in assay [1], the cell count was 213. Further, the inhibition in assay [1] was -3.9% (inactive); in assay [3], -23.9% (inactive); in assay [7], 16.3% (inactive); in assay [8], 29.9% (inactive). Also, in assay [2], the inhibition of aggregation is -30.3% (inactive). The nuclei count worked out at 110% in assay [2] and 108% in assay [3]. Moreover, the fluorescence slope in assay [4] was -0.44 (inactive). Further, the NADPH fluorescence slope in assay [5] is -5.9e-05 (inactive). Moreover, the slope in assay [6] is 0.00489 (inactive).
